Experimental findings from PubChem BioAssay (Tox21) are described below.

The nature of assay [1]: qHTS assay to identify small molecule antagonists of the glucocorticoid receptor (GR) signaling pathway - cell viability counter screen (AID 720693). Also: nearly all actives have a fitted effect of over 55% in size. On the technique in general: Quantitative high-throughput screening tests each substance at several concentrations.
The nature of assay [2]: qHTS assay for identifying genotoxic compounds that show differential cytotoxicity against isogenic chicken DT40 cell lines with known DNA damage response pathways - wild type cell line (AID 743012). Also: nearly all actives have a fitted effect of over 60% in size. Also: potency is read from the fitted curve at half-maximal effect. The gist of the method: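 300 wt DT40 cells/well; cpd (DMSO) pintool-transferred after ~0.5 h at 37 C/5% CO2; 40 h incubation; CellTiter-Glo added, 30 min RT; luminescence read.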

Assay [3] can be described thus: qHTS assay for identifying genotoxic compounds that show differential cytotoxicity against isogenic chicken DT40 cell lines with known DNA damage response pathways - Rev3 mutant cell line (AID 743014). Also: nearly all actives have a fitted effect of over 55% in size. Also: potency is read from the fitted curve at half-maximal effect.
Assay [4] is described as follows: qHTS assay to identify small molecule antagonists of the androgen receptor (AR) signaling pathway - cell viability counter screen (AID 743033; also: nearly all actives have a fitted effect of over 45% in size).
Assay [5] in a line: qHTS assay to identify small molecule antagonists of the androgen receptor (AR) signaling pathway using the MDA cell line - cell viability counter screen (AID 743041; also: nearly all actives have a fitted effect of over 45% in size). The method in brief:
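Cytotoxicity counter screen: MDA-kb2 AR-luc cells, compound + R1881, 16 h, 37C, 0% CO2; CellTiter-Fluor added at 15.5 h, fluorescence read after 30 min.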

Assay [6] in a line: qHTS assay for identifying genotoxic compounds that show differential cytotoxicity against isogenic chicken DT40 cell lines with known DNA damage response pathways - Rad54/Ku70 mutant cell line (AID 743015). Also: nearly all actives have a fitted effect of over 60% in size.

Records with an inconclusive call do not appear. A number with no mark means an inactive call. Calls of active or inactive are those of the source. Calls follow the shape of the dose curve; as a rule, active = well fitted curve in the direction sought with a large enough effect in the repeat runs; inconclusive = weak or mixed curves; inactive = no such curve, though single readings can be large; an effect the other way counts as inactive or inconclusive.

Take `CCN(CC)CC1CCCCN1CC(=O)N1c2ccccc2C(=O)Nc2cccnc21` (centres undefined): the result in assay [1] and in assay [4] was inactive. Further, the Potency result in assay [2], in assay [3] and in assay [5] was “inactive” throughout.

Turning to `COc1cc(C)ccc1C(C)C`, the call in assay [1] and in assay [4] was inactive. The Potency entry in assay [2], in assay [3] and in assay [5] was “inactive” each time.

On to `CC(C)OC(C)C`, for which the compound was classed as inactive in assay [1] and in assay [4]. Besides, the Potency result in assay [2], in assay [3] and in assay [5] was “inactive” throughout.

`CCC(=O)Nc1ccc(O)cc1`: the compound was classed as inactive in assay [1]. For the same compound, the Potency entry in assay [2], in assay [3] and in assay [5] was “inactive” each time.

As to `CC(=O)N(CC(O)CN(C(C)=O)c1c(I)c(C(=O)NCC(O)CO)c(I)c(C(=O)NCC(O)CO)c1I)c1c(I)c(C(=O)NCC(O)CO)c(I)c(C(=O)NCC(O)CO)c1I` (centres undefined), the outcome in assay [1] was inactive. Besides, the Potency entry in assay [2], in assay [3] and in assay [5] was “inactive” throughout.

In the case of `Oc1ccccc1F`, the result in assay [1] and in assay [4] was inactive. Further, the Potency result in assay [2], in assay [3] and in assay [5] was “inactive” throughout.

With `FC(F)(F)C(Cl)(Cl)Cl`, the compound was called inactive in assay [1] and in assay [4]. Moreover, the Potency entry in assay [2], in assay [3] and in assay [5] was “inactive” each time.

Turning to `CCN(O)CC`, the result in assay [1] and in assay [4] was inactive. Besides, the Potency entry in assay [2], in assay [3] and in assay [5] was “inactive” in each case.

Consider `CC1(C)C(=O)N(Cl)C(=O)N1Br`, for which the compound was classed as inactive in assay [1]. Besides, the Potency result in assay [2], in assay [3] and in assay [5] was “inactive” each time.

With `CCCCOc1cc(C(=O)NCCN(CC)CC)c2ccccc2n1`, the result in assay [1] and in assay [4] was inactive. The Potency was 11.4 µM (active) in assay [2] and 5.07 µM (active) in assay [3]. In assay [5], the Potency entry is “inactive”.

On to `C=CCCCCCCCCO`, for which the result in assay [1] and in assay [4] was inactive. For the same compound, the Potency result in assay [2], in assay [3] and in assay [5] was “inactive” each time.

As for `CCCCCCCCOC(=O)CCCCCCCCC(=O)OCCCCCCCC`, the outcome in assay [1] and in assay [4] was inactive. In addition, the Potency in assay [2] is 68.6 µM (active); in assay [3] it was 17.2 µM (active). In addition, the Potency entry in assay [5] is “inactive”.

Consider `C=CCCC=C`, for which the outcome in assay [1] and in assay [4] was inactive. The Potency result in assay [2], in assay [3] and in assay [5] was “inactive” throughout.

For the compound `Cc1nnc(SCC2=C(C(=O)O)N3C(=O)[C@@H](NC(=O)Cn4cnnn4)[C@H]3SC2)s1`, the result in assay [1] and in assay [4] was inactive. The Potency entry in assay [2], in assay [3] and in assay [5] was “inactive” in each case.

Take `CC(=O)OC1C2(C)CCC(C2)C1(C)C` (centres undefined): the outcome in assay [1] and in assay [4] was inactive. In addition, the Potency entry in assay [2], in assay [3] and in assay [5] was “inactive” throughout.

In the case of `O=C(O)c1ccccc1Nc1cc(Cl)ccc1C(=O)O`, the compound was called inactive in assay [1] and in assay [4]. The Potency result in assay [2], in assay [3] and in assay [5] was “inactive” each time.

In the case of `O=C(O)C(=O)Cc1c[nH]c2ccccc12`, the compound was classed as inactive in assay [1] and in assay [4]. For the same compound, the Potency result in assay [2], in assay [3] and in assay [5] was “inactive” each time.

For `CC1CN(c2ccccc2)NC1=O` (centres undefined), the compound was classed as inactive in assay [1]. Besides, the Potency entry in assay [2], in assay [3] and in assay [5] was “inactive” in each case.

Turning to `O=Cc1ccc(F)c(Br)c1`, the compound was called inactive in assay [1]. The Potency entry in assay [2], in assay [3] and in assay [5] was “inactive” in each case.

For `C=O`, the call in assay [1] was inactive. Moreover, the Potency entry in assay [2], in assay [3] and in assay [5] was “inactive” each time.

In the case of `CC1=CC(=O)CC(C)(C)C1=O`, the compound was called inactive in assay [1] and in assay [4]. Further, the Potency entry in assay [2], in assay [3] and in assay [5] was “inactive” each time.

Take `C=CCc1cc(OC)c(O)c(C(=O)NCCO)c1`: the compound was classed as inactive in assay [1] and in assay [4]. The Potency entry in assay [2], in assay [3] and in assay [5] was “inactive” each time.

Regarding `COc1ccc(Nc2ccc(OC)cc2)cc1`, the result in assay [1] and in assay [4] was inactive. Moreover, the Potency result in assay [5] is “inactive”.

With `C[C@]12CCC(=O)C=C1CC[C@@H]1[C@@H]2CC[C@@]2(C)[C@H]1CC[C@]2(O)C(=O)CO`, in assay [1], the outcome was inactive. For the same compound, the Potency result in assay [5] was “inactive”.

Turning to `O=c1[nH]cnc2c1ncn2[C@@H]1O[C@H](CO)[C@@H](O)[C@H]1O`, the Potency result in assay [3], in assay [6] and in assay [5] was “inactive” in each case. For the same compound, in assay [4], the call was inactive.

For `O=C(Cl)c1cccc([N+](=O)[O-])c1`, the compound was classed as inactive in assay [1] and in assay [4]. For the same compound, the Potency entry in assay [5] is “inactive”.

For `CCCCCCCOC(=O)CCC`, in assay [1], the outcome was inactive. Besides, the Potency entry in assay [6] and in assay [5] was “inactive” each time.
